In PubChem BioAssay (NCATS):
Results filed as inconclusive are left out. The list shows a part of the results. Calls of active or inactive are those of the source. Unless noted, the call rests on the fitted dose curve; in most records, active means well fitted curve in the direction sought with a large enough effect; inconclusive means small, poorly fitted or top-dose-only effect, or another doubt; inactive means no such curve, though single readings can be large; an effect the other way counts as inactive or inconclusive.

Columns and labels:
[1] = qHTS Assay for Inhibitors of Fructose-1,6-bisphosphate Aldolase from Giardia Lamblia: Coupling assay counterscreen confirmation (AID 2795); further: on the % scale 0 is the no-effect control and ±100 the full control effect; nearly all actives have a fitted effect of over 55% in size
Method in brief: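 Compounds at up to 57.5 uM final tested against the coupling enzymes and resorufin-type fluorescent detection only, aldolase omitted. Ex 525 nm/em 598 nm read after 10 min enzyme-compound and 20 min substrate incubations, room temperature.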

[2] = target: Lysosomal acid glucosylceramidase (Homo sapiens) (UniProt P04062); experiment: Glucocerebrosidase-p2 (AID 348; in the data active means potency below about 10 µM; further: potency means the concentration at half of the fitted maximal effect); details: purified GBA, blue fluorogenic substrate, 40 min
Lysosomal acid glucosylceramidase (Homo sapiens), sequence (P04062 whole entry, looked up): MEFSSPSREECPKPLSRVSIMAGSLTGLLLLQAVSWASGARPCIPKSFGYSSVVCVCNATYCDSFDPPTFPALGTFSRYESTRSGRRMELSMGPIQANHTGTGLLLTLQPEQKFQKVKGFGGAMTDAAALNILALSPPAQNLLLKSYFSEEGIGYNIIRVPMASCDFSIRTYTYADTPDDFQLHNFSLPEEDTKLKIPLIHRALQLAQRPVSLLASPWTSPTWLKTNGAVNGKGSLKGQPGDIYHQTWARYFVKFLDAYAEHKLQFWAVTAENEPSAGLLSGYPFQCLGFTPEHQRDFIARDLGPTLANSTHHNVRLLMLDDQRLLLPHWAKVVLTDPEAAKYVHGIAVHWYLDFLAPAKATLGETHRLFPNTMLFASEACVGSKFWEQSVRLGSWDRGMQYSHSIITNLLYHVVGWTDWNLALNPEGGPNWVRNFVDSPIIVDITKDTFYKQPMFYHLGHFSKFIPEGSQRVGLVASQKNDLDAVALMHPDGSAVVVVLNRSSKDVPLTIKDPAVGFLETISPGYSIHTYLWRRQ
Method in brief: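 Compounds titrated from 0.6 nM upwards against 0.2 nM enzyme in pH 5.9 citric acid/KH2PO4, taurocholate, tween-20; blue fluorogenic substrate 80 uM, 40 min room temperature, stopped and read Ex 365/Em 440 for AC50.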

[3] = AP1 Signaling Pathway (AID 357; active means well fitted curve in either direction with a large enough effect, not every such curve was filed as active;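 further: ME-180 reporter cells stimulated with EGF at its EC50 level; on the % scale 0 is the no-effect control and ±100 the full control effect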); details: ME-180 AP-1-bla reporter, EGF-induced, beta-lactamase ratio, 5 h; at 7.69 µM (top of the series) unless noted
Method in brief: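 Titration-series screen for positive or negative modulators of EC50 EGF-induced signaling in ME-180 cells carrying an AP-1-driven beta-lactamase reporter. After 5 hours at 37 degrees Celsius, CCF4 460nm/530nm emission ratio gave %Activity; AC50 values derived.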

[4] = target: Cytochrome P450 1A2 (Homo sapiens) (UniProt P05177); experiment: p450-cyp1a2 (AID 410; calls by dose curve)
Cytochrome P450 1A2 (Homo sapiens), sequence (P05177 whole entry, looked up): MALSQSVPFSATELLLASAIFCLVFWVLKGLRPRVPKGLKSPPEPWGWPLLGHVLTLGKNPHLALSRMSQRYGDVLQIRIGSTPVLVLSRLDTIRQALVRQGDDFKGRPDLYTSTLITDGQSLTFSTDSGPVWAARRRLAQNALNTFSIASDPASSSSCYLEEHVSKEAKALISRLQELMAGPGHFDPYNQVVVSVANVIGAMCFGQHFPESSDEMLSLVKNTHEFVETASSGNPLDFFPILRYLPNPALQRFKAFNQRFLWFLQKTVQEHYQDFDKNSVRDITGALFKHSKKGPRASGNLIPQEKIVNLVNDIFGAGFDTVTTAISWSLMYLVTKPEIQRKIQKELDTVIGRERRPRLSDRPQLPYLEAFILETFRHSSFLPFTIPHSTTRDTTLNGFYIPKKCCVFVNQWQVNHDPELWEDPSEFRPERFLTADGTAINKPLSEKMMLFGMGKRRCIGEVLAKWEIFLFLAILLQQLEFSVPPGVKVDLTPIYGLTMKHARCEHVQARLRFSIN
Method in brief: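 Inhibition was calculated relative to 57 uM furafylline (full inhibition). The reaction used human CYP1A2 at 20nM with Luciferin-ME at its Km, 100uM, driven by an NADPH-regenerating system for 60 min at room temperature.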

[5] = NFAT Signaling Pathway (AID 444; active means well fitted curve in either direction with a large enough effect, not every such curve was filed as active;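 further: carbachol stimulus at about its EC50 of 1 µM final; on the % scale 0 is the no-effect control and ±100 the full control effect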); details: Jurkat NFAT-bla M1, carbachol, beta-lactamase ratio, 5 h; at 7.69 µM (top of the series) unless noted
Method in brief: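 Jurkat cells carrying an NFAT-driven β-lactamase reporter and co-transfected muscarinic M1 receptor were treated with compound plus carbachol (1 uM final, an EC50 level) for 5 h at 37 °C. CCF4 loading followed for 1 h at RT; 460/530 nm ratio gave %activity.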

[6] = Stat Signaling Pathway (AID 446; active means well fitted curve in either direction with a large enough effect, not every such curve was filed as active;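 further: ME-180 cervical cancer cells given 40 pM IL-6 alongside compound; SIE-controlled beta-lactamase reporter measured as 460/530 nm FRET emission ratio; on the % scale 0 is the no-effect control and ±100 the full control effect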); details: ME-180 SIE beta-lactamase reporter, IL-6 stimulated, 5 h; at 7.69 µM (top of the series) unless noted
Method in brief: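 Screening format detects activators and inhibitors alike: ME-180 SIE-bla cells stimulated at 40 pM IL-6 for 5 hrs with compound, then dual-emission beta-lactamase read at 405 nm excitation.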

[7] = target: Glucocorticoid receptor (Homo sapiens) (UniProt P04150); experiment: GR-GFP Redistribution (AID 450;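 active means compounds whose dose series gives a full or clear partial fitted curve of increased nuclear translocation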; further: potency means the concentration at half of the fitted maximal effect); details: U2OS GR-GFP nuclear translocation, laser cytometry, 2 h
Glucocorticoid receptor (Homo sapiens), sequence (P04150 whole entry, looked up, the tested form may be a part): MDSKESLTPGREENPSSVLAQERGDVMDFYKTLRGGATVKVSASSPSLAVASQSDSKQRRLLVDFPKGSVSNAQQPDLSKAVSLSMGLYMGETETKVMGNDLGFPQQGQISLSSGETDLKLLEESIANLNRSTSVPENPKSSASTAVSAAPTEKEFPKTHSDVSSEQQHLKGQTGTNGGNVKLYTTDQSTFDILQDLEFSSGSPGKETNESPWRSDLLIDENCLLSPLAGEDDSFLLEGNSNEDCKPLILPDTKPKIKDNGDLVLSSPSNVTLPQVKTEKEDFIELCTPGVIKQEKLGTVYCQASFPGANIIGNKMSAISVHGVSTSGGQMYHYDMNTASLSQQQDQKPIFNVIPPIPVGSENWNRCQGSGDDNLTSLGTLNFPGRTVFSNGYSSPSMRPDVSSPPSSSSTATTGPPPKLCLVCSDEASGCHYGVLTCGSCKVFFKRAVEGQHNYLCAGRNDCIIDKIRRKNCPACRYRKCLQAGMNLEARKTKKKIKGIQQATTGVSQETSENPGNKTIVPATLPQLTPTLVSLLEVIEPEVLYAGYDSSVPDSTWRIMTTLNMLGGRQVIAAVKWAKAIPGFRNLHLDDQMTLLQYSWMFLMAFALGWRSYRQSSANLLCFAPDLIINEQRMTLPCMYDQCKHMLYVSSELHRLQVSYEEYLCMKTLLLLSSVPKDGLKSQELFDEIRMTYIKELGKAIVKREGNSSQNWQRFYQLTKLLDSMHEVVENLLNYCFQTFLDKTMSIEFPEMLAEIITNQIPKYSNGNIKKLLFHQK

[8] = target: Glucocorticoid receptor (Homo sapiens) (UniProt P04150); experiment: GR-EFC Redistribution (AID 451; calls by dose curve; further: potency means the concentration at half of the fitted maximal effect); details: CHO-K1 GR-EFC translocation, beta-gal luminescence, 2 h
Method in brief: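 CHO-K1 cells stably expressing nuclear-localized β-gal enzyme acceptor and GR fused C-terminally to the enzyme donor fragment; ligand-driven nuclear translocation restores β-gal by complementation. Compounds titrated up to 46 uM final, 2 h at 37 °C; luminescence read.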

[9] = target: Mitogen-activated protein kinase 10 (Mus musculus) (UniProt Q61831); experiment: JNK3 AlphaScreen Assay (AID 530; active means well fitted curve in either direction with a large enough effect, not every such curve was filed as active;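 further: kinase came from lysate of stimulated human HepG2 cells; signal reports phosphorylation of biotinylated GST-cJun 1-79 at Ser73 with 10 µM ATP; on the % scale 0 is the no-effect control and ±100 the full control effect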)
Method in brief: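 JNK3 came from HepG2 lysates pre-activated with IL-1beta and TNF-alpha and phosphorylated biotinylated GST-cJun (1-79) at 10 uM ATP, pH 7.6, room temperature. Compounds were titrated. AlphaScreen signal used anti-phospho-cJun (Ser73) antibody.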

[10] = target: Cytochrome P450 3A4 (Homo sapiens) (UniProt P08684); experiment: qHTS Assay for Activators of Cytochrome P450 3A4 (AID 885); further: nearly all actives have a fitted effect of over 65% in size
Cytochrome P450 3A4 (Homo sapiens), sequence (P08684 whole entry, looked up): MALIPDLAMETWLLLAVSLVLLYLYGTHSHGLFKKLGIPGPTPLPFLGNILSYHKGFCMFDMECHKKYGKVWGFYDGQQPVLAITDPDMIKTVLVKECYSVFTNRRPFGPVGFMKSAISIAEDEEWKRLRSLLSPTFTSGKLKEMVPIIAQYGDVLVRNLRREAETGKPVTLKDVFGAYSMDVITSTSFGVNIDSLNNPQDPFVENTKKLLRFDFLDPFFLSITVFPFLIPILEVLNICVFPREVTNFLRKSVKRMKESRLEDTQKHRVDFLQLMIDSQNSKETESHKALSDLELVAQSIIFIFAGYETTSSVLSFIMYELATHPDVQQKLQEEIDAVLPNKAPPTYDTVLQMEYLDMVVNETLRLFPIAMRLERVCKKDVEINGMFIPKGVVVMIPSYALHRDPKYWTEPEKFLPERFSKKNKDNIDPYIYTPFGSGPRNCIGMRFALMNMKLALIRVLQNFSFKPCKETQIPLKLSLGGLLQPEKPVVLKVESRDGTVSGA
Method in brief: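 Steps: enzyme/substrate mix dispensed; compound added, 10 min RT; NADPH regeneration solution added, 60 min RT; luciferin detection buffer stops reaction; 20 min later luminescence measured.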

[11] = Confirmation and Secondary Assay for Modulators of Hemoglobin Beta Chain Splicing at IVS2 654 locus (AID 910);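 further: per-well total GFP intensity by laser scanning cytometry after 2-day treatment; % of control where 0% means no effect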
Method in brief: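 HeLa cells stably carrying EGFP interrupted by mutant beta-globin IVS2-654 intron (CMV-driven) were treated with compound for 2 days at 37C; corrected splicing was scored as total peak GFP intensity per well (488 nm excitation, 500-520 nm emission).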

[12] = Confirmation and Secondary Assay for Modulators of Hemoglobin Beta Chain Splicing at IVS2 705 locus (AID 930);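 further: HeLa cells stably expressing the EGFP-705 splicing reporter; GFP fluorescence per well restored by corrected splicing of the IVS2-705 intron in EGFP; % of control where 0% means no effect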
Method in brief: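 Secondary splice-site specificity test uses HeLa expressing CMV-driven EGFP interrupted by IVS2-705; cells were treated 2 days at 37C with 500 nM antisense PNA as positive control.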

[13] = target: Ubiquitin carboxyl-terminal hydrolase 1 (Homo sapiens) (UniProt O94782); experiment: Inhibitors of USP1/UAF1: Pilot qHTS (AID 504865);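 further: rhodamine fluorescence freed from ubiquitin-rhodamine substrate followed over time; top concentration of the series differs between compounds; on the % scale 0 is the no-effect control and ±100 the full control effect; nearly all actives have a fitted effect of over 35% in size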
Ubiquitin carboxyl-terminal hydrolase 1 (Homo sapiens), sequence (O94782 whole entry, looked up): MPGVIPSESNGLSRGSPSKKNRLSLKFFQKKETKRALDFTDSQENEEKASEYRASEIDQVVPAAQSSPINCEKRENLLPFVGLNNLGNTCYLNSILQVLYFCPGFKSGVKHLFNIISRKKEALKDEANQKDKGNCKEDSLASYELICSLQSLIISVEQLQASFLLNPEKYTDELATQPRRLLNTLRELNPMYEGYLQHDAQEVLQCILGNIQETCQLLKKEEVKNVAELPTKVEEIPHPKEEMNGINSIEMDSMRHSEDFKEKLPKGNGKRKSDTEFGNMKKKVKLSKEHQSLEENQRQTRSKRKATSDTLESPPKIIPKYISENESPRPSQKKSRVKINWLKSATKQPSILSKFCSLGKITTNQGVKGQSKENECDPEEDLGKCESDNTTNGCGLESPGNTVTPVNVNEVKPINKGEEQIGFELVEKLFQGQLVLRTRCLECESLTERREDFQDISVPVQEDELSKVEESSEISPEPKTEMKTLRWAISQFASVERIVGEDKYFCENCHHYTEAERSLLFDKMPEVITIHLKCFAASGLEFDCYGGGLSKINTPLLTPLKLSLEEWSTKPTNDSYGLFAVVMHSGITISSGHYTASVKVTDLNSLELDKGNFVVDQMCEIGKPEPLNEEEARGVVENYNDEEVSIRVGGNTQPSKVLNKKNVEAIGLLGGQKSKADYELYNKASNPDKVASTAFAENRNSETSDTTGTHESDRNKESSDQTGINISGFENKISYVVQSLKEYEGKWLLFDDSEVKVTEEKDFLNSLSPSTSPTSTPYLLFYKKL
Method in brief: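 USP1/UAF1 complex at 1 nM preincubated 15 min at room temperature with compound, then Ub-Rho substrate added at 150 nM final. Fluorescence (480/540 nm) read kinetically in 50 mM HEPES pH 7.8, 0.5 mM EDTA, 1 mM TCEP, 0.1 mg/ml BSA, 0.01% Tween-20.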

[14] = Cell Viability - BJ (AID 421; calls by dose curve;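 further: potency means the concentration at half of the fitted maximal effect; cells exposed to compound for 40 hours at 37 °C before readout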); details: BJ fibroblast viability, qHTS
Method in brief: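 Cytotoxicity in human BJ foreskin fibroblasts is scored as loss of cellular ATP after a 40-hour exposure, measured by luciferase luminescence. Controls are DMSO and 100 uM tamoxifen.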

[15] = Cell Viability - Jurkat (AID 426;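 active means dose-dependent loss of cell ATP signal giving a full or clear fitted curve, ranked by lower potency value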;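 further: potency means the concentration at half of the fitted maximal effect; cells exposed to compound for 40 hours at 37 °C before ATP read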); details: qHTS
Method in brief: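 Seed 5000 Jurkat E6-1 cells/well; add compound; incubate 40 hr at 37 °C; add CellTiter-Glo; wait 20 min at room temperature; read luminescence. Fit concentration-response with Hill equation for AC50.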

[16] = Cell Viability - Hek293 (AID 427;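 active means compounds whose dose-response curve shows a full or clear partial loss of cell viability, called from curve shape rather than a numeric limit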;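 further: potency means the concentration at half of the fitted maximal effect; cells exposed to compound for 40 hours at 37 °C before reading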); details: qHTS
Method in brief: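 qHTS, human embryonic kidney (adenovirus-transformed) cells; 40 hr cpd, 37 °C; CellTiter-Glo ATP luminescence. Norm: DMSO = 0, 100 uM tamoxifen = 100% inhibition. Hill-fit AC50.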

[17] = Cell Viability - HepG2 (AID 433; calls by dose curve;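 further: potency means the concentration at half of the fitted maximal effect; cells exposed to compound for 40 hours; potency for ATP loss meaning cytotoxicity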); details: qHTS
Method in brief: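 HepG2 cells, 1500 per well, treated 40 hr at 37 °C in complete medium; viability from intracellular ATP by CellTiter-Glo luminescence. Normalized to DMSO and 100 uM tamoxifen; AC50 from Hill fit of qHTS concentration-response.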

[18] = Cell Viability - MRC5 (AID 434; calls by dose curve;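 further: potency means the concentration at half of the fitted maximal effect; cells exposed to compound for 40 hours at 37 °C; potency reflects cytotoxicity seen as loss of intracellular ATP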); details: MRC5 lung fibroblast viability, qHTS
Method in brief: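 MRC5 normal human lung fibroblasts (1500/well) were treated with compounds for 40 hr at 37 °C in complete medium, and viable cells were measured as intracellular ATP by CellTiter-Glo luminescence. AC50 came from Hill fits, normalized to DMSO and 100 uM tamoxifen.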

[19] = Cell Viability - SK-N-SH (AID 435; calls by dose curve;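 further: potency means the concentration at half of the fitted maximal effect; compound exposure lasted 40 h at 37 °C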); details: SK-N-SH neuroblastoma cell viability qHTS
Method in brief: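 SK-N-SH neuroblastoma cells (1500/well) treated 40 h at 37 °C in complete medium; viability read as cellular ATP by CellTiter-Glo luminescence. Normalized to DMSO and 100 uM tamoxifen; AC50 from Hill fits of qHTS concentration-response.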

[20] = Cell Viability - N2a (AID 540); details: N2a mouse neuroblastoma cell viability; activity change, negative = cytotoxicity: at 92.2 µM (top of the series);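 further: cells exposed to compound for 40 h at 37 °C; plate controls were DMSO alone for no effect and tamoxifen control for full effect; nearly all actives have a fitted effect of over 45% in size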
Method in brief: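 First, 1500 N2a cells per well incubate 5 hr at 37 °C; next, compounds are added and incubated 40 hr at 37 °C; finally CellTiter-Glo is added and luminescence read after 20 min, with AC50 derived by Hill modeling.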

[21] = Cell Viability - HUV-EC-C (AID 542);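 further: cells exposed to compound for 40 hours; on the % scale 0 is the no-effect control and ±100 the full control effect; nearly all actives have a fitted effect of over 35% in size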
Method in brief: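 Decrease in cellular ATP, quantified by luciferase luminescence, reflects toxicity in normal human vascular endothelial HUV-EC-C cells given compound for 40 hr in complete culture medium. Values are AC50s from concentration-response curves.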

[22] = Cell Viability - H-4-II-E (AID 543);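 further: cells exposed to compound for 40 hours; on the % scale 0 is the no-effect control and ±100 the full control effect; nearly all actives have a fitted effect of over 35% in size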
Method in brief: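 Here, cytotoxicity is measured in the rat hepatoma line H-4-II-E as loss of intracellular ATP after 40 hr compound treatment, detected by luciferase luminescence.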

[23] = Cell Viability - SH-SY5Y (AID 544); details: SH-SY5Y neuroblastoma cell viability; viability change, negative = cytotoxic: at 92.2 µM (top of the series);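 further: cells exposed to compound for 40 hours; nearly all actives have a fitted effect of over 55% in size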
Method in brief: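 Cytotoxicity is scored as a concentration-dependent fall in intracellular ATP in human SH-SY5Y cells treated 40 hr in complete culture medium. Potency is expressed as AC50 from a Hill equation fit.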

[24] = Cell Viability - Mesenchymal (AID 546); details: mesenchymal cells viability, qHTS; activity change, negative = cytotoxicity: at 91.7 µM (top of the series);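 further: cells exposed to compound for 40 hours before reading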
Method in brief: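 Normal human renal glomerulus-derived kidney mesenchymal cells, 1000 per well in complete medium, were treated with compounds for 40 hr at 37 °C. Viability was read as intracellular ATP by CellTiter-Glo luminescence; AC50 values came from Hill-equation fits of qHTS concentration-response data.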

[25] = target: 3',5'-cyclic-AMP phosphodiesterase 4B (Homo sapiens) (UniProt Q07343); experiment: qHTS Assay for Inhibitors of PDE-IV (AID 607; active means well fitted activation curve with a large enough effect in the main read-out, with a control signal flat, not every such curve was filed as active; further: % of control where 0% means no effect)
3',5'-cyclic-AMP phosphodiesterase 4B (Homo sapiens), sequence (Q07343 whole entry, looked up): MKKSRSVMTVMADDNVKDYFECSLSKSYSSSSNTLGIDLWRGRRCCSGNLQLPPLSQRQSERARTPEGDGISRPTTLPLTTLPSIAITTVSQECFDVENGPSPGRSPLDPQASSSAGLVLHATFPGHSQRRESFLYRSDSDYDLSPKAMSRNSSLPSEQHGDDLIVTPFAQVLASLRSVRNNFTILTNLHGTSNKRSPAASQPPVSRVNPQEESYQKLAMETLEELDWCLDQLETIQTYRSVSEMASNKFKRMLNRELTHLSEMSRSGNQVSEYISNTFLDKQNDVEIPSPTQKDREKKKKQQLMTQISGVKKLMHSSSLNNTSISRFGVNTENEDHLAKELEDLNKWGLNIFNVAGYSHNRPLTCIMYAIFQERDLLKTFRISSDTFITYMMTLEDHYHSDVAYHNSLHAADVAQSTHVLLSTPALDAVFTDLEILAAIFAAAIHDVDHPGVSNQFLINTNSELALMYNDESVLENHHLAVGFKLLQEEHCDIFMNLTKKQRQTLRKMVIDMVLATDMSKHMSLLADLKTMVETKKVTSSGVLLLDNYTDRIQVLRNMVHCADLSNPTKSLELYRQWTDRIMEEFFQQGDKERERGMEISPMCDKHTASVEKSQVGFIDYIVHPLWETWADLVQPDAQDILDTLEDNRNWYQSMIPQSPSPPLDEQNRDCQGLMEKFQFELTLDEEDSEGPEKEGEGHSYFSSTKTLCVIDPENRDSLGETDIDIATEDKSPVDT
Method in brief: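 The readout is membrane depolarisation from a cAMP-sensing CNG channel, detected with a potential dye at ex 535/em 590. Cells were HEK293-derived (endogenous PDE-IV) at 1000 cells/well, titrated up to 22.9 uM final.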

[26] = Cellular Toxicity (caspase-3) HepG2 (AID 654);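 further: cells exposed to compound for 16 hours before reading; 0% = DMSO alone and 100% = caspase signal from 100 µM tamoxifen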
Method in brief: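 qHTS, HepG2, 1500 cells/well, complete medium; cpd 16 h 37 °C; Caspase-Glo 3/7, 20 min RT; lum. Norm: DMSO vs 100 uM tamoxifen; AC50 Hill fit.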

[27] = Cellular Toxicity (caspase-3) HUV-EC-C (AID 656)
Method in brief: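 HUV-EC-C cells (1000/well) in complete medium, compound-treated 16 h at 37 °C; caspase-3/7 activity read by Caspase-Glo 3/7 luminescence. Normalized to DMSO (basal) and 100 uM tamoxifen (100%); AC50 from Hill-equation concentration-response fits.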

[28] = Cellular Toxicity (caspase-3) SHSY5Y (AID 657)
Method in brief: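 SH-SY5Y human neuroblastoma cells, 1500/well, exposed to compound for 16 hours at 37 °C in complete medium. Caspase-3/7 activity read by Caspase-Glo luminescence after 1 hr at room temperature, normalized to DMSO and 10 uM staurosporine; AC50 from Hill fit.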

[29] = Cellular Toxicity (caspase-3) MRC-5 (AID 659);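 further: 0% = DMSO basal and 100% = 10 µM staurosporine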
Method in brief: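 Luminescence from caspase-cleaved aminoluciferin substrate (Caspase-Glo 3/7, 1 hr RT) reports caspase 3/7 activity in MRC-5 lung fibroblasts after 16 hr compound exposure. Normalized to DMSO basal and 10 uM staurosporine as 100%; AC50 from Hill fits.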

[30] = Cellular Toxicity (caspase-3) Mesangial (AID 660);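 further: cells exposed to compound for 16 h before the caspase read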
Method in brief: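 Concentration-response qHTS: compound-induced rise in caspase 3/7 luminescence in human mesangial cells after 16 h, normalized to DMSO and 100 uM tamoxifen controls.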

[31] = Cellular Toxicity (caspase-3) SK-N-SH (AID 661);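 further: 0% = DMSO basal and 100% = 10 µM staurosporine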
Method in brief: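 Caspase 3/7 activation is measured as a luminescence increase from aminoluciferin released by substrate cleavage in SK-N-SH cells after 16 hr compound treatment; values are AC50 from concentration-response curves.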

[32] = Cellular Toxicity (caspase-3) H-4-II-E (AID 663); details: Potency: caspase-3 activation;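 further: cells exposed to compound for 16 hr before readout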
Method in brief: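 Luminescence from caspase-cleaved aminoluciferin substrate, read 20 min after reagent addition, reports caspase 3/7 activation in rat H-4-II-E cells after 16 hr compound exposure. Normalized to DMSO (basal) and 100 uM tamoxifen (100%); AC50 from Hill fits.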

[33] = Cellular Toxicity (caspase-3) Hek293 (AID 664); details: HEK293 caspase-3 activation, DMSO = 0%, 100 µM tamoxifen = 100%; at 92.2 µM (top of the series);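 further: cells exposed to compound for 16 h at 37 °C before readout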
Method in brief: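 Activation of caspase-3/7 is measured as increased luminescence from cleaved peptide-aminoluciferin substrate in HEK293 cells treated 16 hours at 37 °C. AC50 values come from Hill-equation fits of concentration-response data.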

[34] = Cellular Toxicity (caspase-3) N2a (AID 665);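 further: compound exposure lasted 16 h at 37 °C before readout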
Method in brief: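 Plated mouse neuroblastoma N2a cells received titrated compounds for 16 h in complete medium. Caspase activity was then detected with a peptide-aminoluciferin luminescent reagent.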

[35] = Cellular Toxicity (caspase-3) Renal Proximal Tubule (AID 667); details: Potency: caspase-3 activation
Method in brief: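 Freshly isolated primary rat kidney proximal tubule cells, 1000/well, treated 16 hr at 37 °C, then Caspase-Glo 3/7 luminescence after 1 hr. Normalized to DMSO and 10 uM staurosporine; AC50 from Hill fit.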

COc1ccc(Cl)cc1C(=O)NNC(=O)c1nc2nc(C)cc(C)n2n1
inactive: outcome [1]

CSc1n[nH]c(=S)n1N
inactive: outcome [1]

CN(C)c1ccc(-c2nc(N3CCNCC3)c3ccccc3n2)cc1
active: Potency [4] 10 µM
inactive: Potency [2] > 11.4 µM | activity change, negative = inhibition [3] -12.7% | activity change, negative = inhibition [5] 5.32% | activity, negative = inhibition [6] 23.9% | Potency [7] > 46 µM | Potency [8] > 46 µM | Potency [9] | Potency [10] | outcome [11] | outcome [12] | Potency [13]

O=C(O)c1cc(N=Nc2ccc([N+](=O)[O-])cc2)ccc1O
inactive: Potency [2] > 11.4 µM | activity change, negative = inhibition [3] -28% | activity change, negative = inhibition [4] -15.3% [at 2.29 µM] | Potency [14] > 92 µM | Potency [15] > 92 µM | Potency [16] > 92 µM | Potency [17] > 92 µM | Potency [18] > 92 µM | Potency [19] > 92 µM | activity change, negative = inhibition [5] 28.6% | activity, negative = inhibition [6] -2.69% | Potency [7] > 46 µM | Potency [8] > 9.22 µM | Potency [9] | activity change, negative = cytotoxicity [20] -5.65% | Potency [21] | Potency [22] | Potency [23] | Potency [24] | Potency [25] | Potency [26] | Potency [27] | Potency [28] | outcome [29] | outcome [30] | outcome [31] | Potency [32] | caspase-3 activation [33] -10.9% | outcome [34] | Potency [35]
